The full list was thinned out, with hits kept by preference.
KDM5B inh: KDM5B demethylase inhibition; Q9UGL1; KDM5B demethylase, FDH-coupled NADH fluorescence (FDH is formaldehyde dehydrogenase); Potency, µM (titrated, usually from 57.7 µM), most hits filed as inhibitors; 220,000 tested, 2.6% active; active = well fitted inhibition curve with a large enough effect; note: 0% is about no effect; nearly all actives have a fitted effect of over 70% in size
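KDM5BΔAP (200 nM final) in 50 mM HEPES pH 7.5, 0.01% Tween-20 was preincubated 10 min at RT with compound over a concentration range. Substrate mix (H3K4me3 12.5 µM, α-KG 25 µM, Fe²⁺, ascorbate, NAD⁺, FDH) was added, and NADH fluorescence change over 30 min gave dose-response curves.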
* = called active by the depositor; i = inactive. Potency is the fitted concentration of half-maximal effect.

SMILES	KDM5B inh
COCCN1CCCCCC(O)c2cc(C(=O)NCCN3CCOCC3)ccc21 (stereo not given)	i
O=C(COC(=O)c1ccc2ccccc2n1)Nc1ccc(F)c(F)c1	i
CCC(C(=O)Nc1ccc2c(c1)CN(Cc1ccccc1OC)C(=O)C(C)O2)c1ccccc1 (stereo not given)	i
O=C(NC1CCN(c2cc(-c3cccs3)[nH]n2)CC1)c1ccccc1F	i
COc1ccc(-c2cc3nc4c(c(=O)n3[nH]2)CN(C(=O)c2ccc(Cc3c(C)noc3C)o2)CC4)cc1	28µM*
CCn1cc(Cl)c(C(=O)N2CCc3c(nc4cc(-c5ccccc5)[nH]n4c3=O)C2)n1	25µM*
COc1ccc2c(c1)cc(C(=O)NCc1ccc(C)cc1)n2C	i
COc1cc(NC(=O)O[C@@H]2CO[C@H]3[C@@H]2OC[C@@H]3NC(=O)c2cccs2)cc(OC)c1	i
Cc1cccc(CNC(=O)c2csc(N3CCN(c4ccccc4)CC3)n2)c1	i
CCOc1ccc(-c2nc(C3CC(=O)N(c4ccc(Cl)cc4)C3)no2)cc1 (stereo not given)	32µM*
Cc1ccc(S(=O)(=O)C/C=C/CS(=O)(=O)c2ccc(C)cc2)cc1	i
O=[S+]1([O-])NC2(CCN(Cc3ccccn3)CC2)COc2ccccc21	i
COc1ccc(S(=O)(=O)N2CCN(CCNC(=O)COc3ccc(C(C)C)cc3)CC2)cc1	i
CCCCCCC(=O)N1CCCC(c2nc(-c3cccc(OC)c3)no2)C1 (stereo not given)	i
CC1CCN(c2nc3c(s2)c(=O)n(C(C)C)c(=O)n3CC(=O)Nc2cccc(Cl)c2)CC1	i
CN(C(=O)Cc1nn(C)c(=O)c2ccccc12)C1CCCCCCC1	i
Cc1cccc(OCC(O)CN(Cc2ccccc2)Cc2ccccc2)c1 (stereo not given)	i
O=C(c1cccc(C(F)(F)F)c1)N1CCC(c2n[nH]c(=O)n2Cc2ccc(F)cc2)CC1	i
N#Cc1cccc(NC(=O)Cn2nc3c(N4CCOCC4)nc4ccccc4n3c2=O)c1	i
Cc1cccc(-c2ocnc2C(=O)N2CCN3CCS(=O)(=O)N(C4CC4)C(=O)C3C2)c1 (stereo not given)	i
CCCc1cc(=O)oc2cc(OC(C)C(=O)NCc3ccncc3)ccc12 (stereo not given)	i
CCc1ccc2oc(C(=O)NCC(c3cccs3)N3CCCC3)cc(=O)c2c1 (stereo not given)	i
CCOC(=O)c1ccc(NC(=S)N(CCO)Cc2ccccc2)cc1	i
COc1cccc(C(=O)NCc2ccccc2)c1	i
O=C(CSc1nnnn1-c1ccc(O)cc1)NC(Cc1ccccc1)c1ccccc1 (stereo not given)	i
SMILES	KDM5B inh
O=C(c1ccc2nc(-c3ccccc3)cn2c1)N1CCOC(C(F)(F)F)C1 (stereo not given)	32µM*
CCOc1ccc(CN2CCNC(=O)C2CC(=O)NC2CCCCCC2)cc1 (stereo not given)	i
CCCNc1c(NC(=O)NCC2CCC(C(=O)OCC)CC2)c(=O)oc2ccccc12 (stereo not given)	i
Cc1ccc(CN2CC(C(=O)N3CCc4c(nc5cc(-c6ccccc6)[nH]n5c4=O)C3)CC2=O)cc1 (stereo not given)	22µM*
CCN(CCn1cccn1)C(=O)c1ccc2nc(-c3ccc(F)cc3)cn2c1	25µM*
COc1ccc2cc(C(=O)N3CCc4nn(C)c(=O)n4CC3)[nH]c2c1	25µM*
Cc1cc(Br)cc2c(C(=O)NCC3CCCO3)cc(-c3ccccc3)nc12 (stereo not given)	i
FC(F)c1n[nH]c(C(F)F)c1Cl	i
N#Cc1ccc(S(=O)(=O)N2CCC(C(=O)N3CCCC3c3ccc4c(c3)OCCO4)CC2)cc1 (stereo not given)	i
O=C(Nc1c(F)cc(F)cc1Br)C1CCN(C(=O)N2CCOc3ccccc32)CC1	i
COc1ccccc1N1CCN(c2ncc3c(n2)CCCC3=O)CC1	i
CC(=O)c1ccc(NC(=O)c2cc3n(n2)CC(c2ccc(Br)cc2)OC3)cc1 (stereo not given)	i
O=C(NC1CCCC1)c1ccc2nnc(-c3cncc(Cl)c3)n2c1	100µM*
N#Cc1cccc(CN2CCOC[C@H]2c2ncc(-c3ccc(Cl)cc3)[nH]2)c1	i
COc1ccccc1C(=O)NC1CCN(c2nnc3ccccn23)CC1	28µM*
CCCCN1CCN(c2nc3c(c(=O)[nH]c(=O)n3C)n2Cc2cc(C)ccc2C)CC1	i
CC(C)COc1ccccc1N	i
COc1cc(Cl)ccc1C(=O)N[C@@H]1CN(c2ncccn2)C[C@H]1CN(C)C	28µM*
COc1ccc(C(=O)NC2CCN(c3cc(-c4ccc(F)cc4)[nH]n3)CC2)cc1F	i
Cc1cc(Br)ccc1NC(=O)c1ccc(=O)n(CCOc2ccccc2)n1	i
COc1ccc(OCCNC(=O)c2cc(C3CC3)nc3ccccc23)cc1	i
CC(C)(C)NC(=O)N1CC(c2noc(C3CCCN3CC3CC3)n2)C1 (stereo not given)	i
CC(C)c1noc(-c2ccc(OCC(=O)NCc3cc(F)cc(F)c3)cc2)n1	i
O=C1CC2(CCN(Cc3cccc4ccccc34)CC2)Oc2ccccc21	i
